# Experimental data from PubChem BioAssay (NCATS).
# Inconclusive results are not listed. Where a call stands in place of a potency, no number is given. The source made the active and inactive calls. The call rests on the fitted dose curve; in most records, active means well fitted curve in the direction sought with a large enough effect; inconclusive means small, poorly fitted or top-dose-only effect, or another doubt; inactive means no such curve, though single readings can be large; an effect the other way counts as inactive or inconclusive.
# Tests used:
# [1] = biological target: Chromobox protein homolog 1 (Homo sapiens) (UniProt P83916); test: qHTS Validation Assay for Inhibitors of HP1-beta Chromodomain Interactions with Methylated Histone Tails (AID 488953);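 further: loss of AlphaScreen luminescence from HP1-beta binding biotinylated H3K9me3 peptide; series mostly up to about 110 µM; nearly all actives have a fitted effect of over 50% in size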
# Chain of Chromobox protein homolog 1 (Homo sapiens) (P83916 whole entry, looked up): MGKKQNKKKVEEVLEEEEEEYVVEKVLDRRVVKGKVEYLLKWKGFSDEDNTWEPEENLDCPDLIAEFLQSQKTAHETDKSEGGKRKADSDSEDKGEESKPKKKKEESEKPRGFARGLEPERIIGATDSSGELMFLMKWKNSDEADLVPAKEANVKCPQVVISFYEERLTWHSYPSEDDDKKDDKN
# In short: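 Compounds pinned into a preassembled complex of HP1-beta and trimethyl-K9 histone H3(1-18) biotin peptide (50 nM each; PBS pH 7.4, 0.01% Tween-20). After 30 min, bead-based AlphaScreen detection followed.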
# [2] = biological target: Methanococcus maripaludis chaperonin (MmCpn) (UniProt Q6LX38); test: High-Throughput Screening for Modulators of Cytosolic Chaperonin Activity: MmCpn Primary Screen (AID 488978);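 further: 50 nM MmCpn enzyme hydrolysing 30 µM ATP at 37 °C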
# Chain of Methanococcus maripaludis chaperonin (MmCpn) (Q6LX38 1-543): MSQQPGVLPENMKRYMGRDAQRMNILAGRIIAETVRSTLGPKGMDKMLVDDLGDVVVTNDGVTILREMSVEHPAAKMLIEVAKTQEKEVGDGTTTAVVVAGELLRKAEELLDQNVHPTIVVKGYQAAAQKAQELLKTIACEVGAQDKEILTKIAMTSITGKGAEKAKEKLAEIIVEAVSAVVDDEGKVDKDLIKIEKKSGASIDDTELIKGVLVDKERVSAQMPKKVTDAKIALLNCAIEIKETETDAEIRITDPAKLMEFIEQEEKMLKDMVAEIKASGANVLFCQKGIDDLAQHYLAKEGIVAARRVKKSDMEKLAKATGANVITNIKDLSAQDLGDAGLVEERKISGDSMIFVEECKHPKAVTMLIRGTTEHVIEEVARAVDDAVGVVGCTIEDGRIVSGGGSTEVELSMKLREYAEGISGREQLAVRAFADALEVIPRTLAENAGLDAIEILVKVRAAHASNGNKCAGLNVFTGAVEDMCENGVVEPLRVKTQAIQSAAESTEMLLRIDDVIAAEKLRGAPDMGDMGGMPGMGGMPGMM
# In short: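 ADP formation read by HTRF Transcreener, 665/590 nm emission after 320 nm excitation. Enzyme: archaeal chaperonin at 50 nM final; substrate ATP 30 uM final; 10 min, 37C, after 5 min compound preincubation at RT.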
# [3] = biological target: D(1A) dopamine receptor (Homo sapiens) (UniProt P21728); test: HTS Assay for Allosteric Agonists of the Human D1 Dopamine Receptor: Primary Screen for Agonists (AID 488981)
# Chain of D(1A) dopamine receptor (Homo sapiens) (P21728 whole entry, looked up): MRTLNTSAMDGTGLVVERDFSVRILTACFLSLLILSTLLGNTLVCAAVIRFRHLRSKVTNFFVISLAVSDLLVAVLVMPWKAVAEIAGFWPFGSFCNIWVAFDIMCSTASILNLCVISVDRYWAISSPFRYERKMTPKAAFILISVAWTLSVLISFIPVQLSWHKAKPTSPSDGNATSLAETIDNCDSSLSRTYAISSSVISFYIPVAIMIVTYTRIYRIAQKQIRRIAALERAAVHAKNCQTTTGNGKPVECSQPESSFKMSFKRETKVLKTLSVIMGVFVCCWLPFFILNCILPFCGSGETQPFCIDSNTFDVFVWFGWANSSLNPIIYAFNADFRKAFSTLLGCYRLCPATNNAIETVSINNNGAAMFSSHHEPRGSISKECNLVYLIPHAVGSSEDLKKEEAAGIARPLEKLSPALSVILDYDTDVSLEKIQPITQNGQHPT
# In short: (§1)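 Tetracycline-induced HEK293 T-REx cells force-coupled to calcium signalling were incubated overnight at 30 C and dye-loaded at room temperature. Calcium flux over 180 s after compound addition flagged agonists; a further 180 s read after EC20 dopamine flagged potentiators.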
# [4] = biological target: D(1A) dopamine receptor (Homo sapiens) (UniProt P21728); test: HTS Assay for Allosteric Agonists of the Human D1 Dopamine Receptor: Primary Screen for Potentiators (AID 488982)
# In short: as §1
# [5] = biological target: D(1A) dopamine receptor (Homo sapiens) (UniProt P21728); test: HTS Assay for Allosteric Agonists of the Human D1 Dopamine Receptor: Primary Screen for Antagonists (AID 488983);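 further: calcium flux response to an EC80 dopamine challenge measured with no-wash dye; nearly all actives have a fitted effect of over 65% in size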
# In short: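 In this primary screen, compounds are applied to calcium-dye-loaded HEK293 T-REx cells with force-coupled D1 expression induced overnight at 30 C. An EC80 of dopamine follows the 180 s compound phase, and calcium is monitored for a further 180 s.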
# [6] = Validation screen for small molecules that induce genotoxicity in human embryonic kidney (HEK293T) cells expressing luciferase-tagged ELG1 (AID 493106)
# In short: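 In this validation screen, increased ELG1-luciferase signal flags compounds causing genetic stress. HEK293T reporter cells are treated 16 hr (37 °C, 5% CO2), developed with ONE-Glo for 30 min at room temperature, and imaged on a CCD-based reader.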
# [7] = biological target: ATP-dependent 6-phosphofructokinase (Trypanosoma brucei brucei) (UniProt O15648); test: qHTS Assay to Find Inhibitors of T. brucei phosphofructokinase: hit validation (AID 492961);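 further: luminescence reports ADP formed as PFK phosphorylates fructose-6-phosphate with ATP; series mostly up to about 51 µM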
# Chain of ATP-dependent 6-phosphofructokinase (Trypanosoma brucei brucei) (O15648 whole entry, looked up): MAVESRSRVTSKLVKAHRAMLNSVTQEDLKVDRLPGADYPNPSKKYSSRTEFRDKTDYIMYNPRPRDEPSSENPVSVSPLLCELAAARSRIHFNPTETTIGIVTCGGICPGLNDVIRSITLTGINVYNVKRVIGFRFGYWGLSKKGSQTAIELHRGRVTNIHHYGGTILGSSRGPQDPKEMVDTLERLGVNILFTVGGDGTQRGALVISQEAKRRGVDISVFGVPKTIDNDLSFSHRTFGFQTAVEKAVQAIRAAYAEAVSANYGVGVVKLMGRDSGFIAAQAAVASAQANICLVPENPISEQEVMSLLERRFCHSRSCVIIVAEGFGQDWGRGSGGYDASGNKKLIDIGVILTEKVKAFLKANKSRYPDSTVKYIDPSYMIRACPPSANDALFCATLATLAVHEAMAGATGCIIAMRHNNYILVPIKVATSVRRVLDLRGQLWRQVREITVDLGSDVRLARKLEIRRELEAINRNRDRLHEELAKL
# In short: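 Percent activity derived from corrected luminescence, normalized between 0x and 1x enzyme controls, then fitted to concentration-response curves. Conditions: 1.25 nM PFK, 0.1 mM ATP, 0.5 mM F6P, 45 min RT.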
# [8] = biological target: Transient receptor potential cation channel subfamily V member 1 (Homo sapiens) (UniProt Q8NER1); test: HTS Assay for Compounds that Act as Enhancers of the Vanilloid Receptor 1 (AID 488979)
# Chain of Transient receptor potential cation channel subfamily V member 1 (Homo sapiens) (Q8NER1 whole entry, looked up): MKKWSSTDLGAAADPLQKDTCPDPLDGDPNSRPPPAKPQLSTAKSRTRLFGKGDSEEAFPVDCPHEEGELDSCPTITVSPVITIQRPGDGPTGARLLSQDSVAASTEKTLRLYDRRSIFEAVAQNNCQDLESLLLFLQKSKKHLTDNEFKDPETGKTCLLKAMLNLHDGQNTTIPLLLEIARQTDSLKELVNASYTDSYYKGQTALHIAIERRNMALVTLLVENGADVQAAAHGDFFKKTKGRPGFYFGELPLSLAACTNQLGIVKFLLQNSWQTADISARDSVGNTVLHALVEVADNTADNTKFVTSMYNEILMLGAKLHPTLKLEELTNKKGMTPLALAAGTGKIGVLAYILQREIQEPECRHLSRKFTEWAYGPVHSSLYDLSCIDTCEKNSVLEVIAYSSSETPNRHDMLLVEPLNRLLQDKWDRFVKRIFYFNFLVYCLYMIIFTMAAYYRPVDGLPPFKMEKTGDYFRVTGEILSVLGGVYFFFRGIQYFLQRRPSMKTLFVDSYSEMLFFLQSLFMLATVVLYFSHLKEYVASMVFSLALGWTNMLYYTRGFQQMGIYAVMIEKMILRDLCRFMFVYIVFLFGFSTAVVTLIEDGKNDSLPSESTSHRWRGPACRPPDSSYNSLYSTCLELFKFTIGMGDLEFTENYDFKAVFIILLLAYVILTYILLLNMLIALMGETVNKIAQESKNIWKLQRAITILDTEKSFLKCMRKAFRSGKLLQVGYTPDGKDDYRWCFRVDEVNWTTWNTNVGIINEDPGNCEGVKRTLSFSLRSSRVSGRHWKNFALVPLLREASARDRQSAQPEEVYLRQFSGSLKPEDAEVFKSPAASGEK
# In short: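 TRPV1-expressing cells loaded with Fluo-8 calcium dye; compounds added and calcium influx read kinetically for 3 min (agonist phase), then capsaicin at EC20 added and read 2 min more for enhancement. Fluorescence ex 480/em 520 nm.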
# [9] = biological target: Thyrotropin receptor (Homo sapiens) (UniProt P16473); test: qHTS Assay for Antagonists of the Thyroid Stimulating Hormone Receptor (AID 488980); further: series mostly up to about 58 µM
# Chain of Thyrotropin receptor (Homo sapiens) (P16473 whole entry, looked up): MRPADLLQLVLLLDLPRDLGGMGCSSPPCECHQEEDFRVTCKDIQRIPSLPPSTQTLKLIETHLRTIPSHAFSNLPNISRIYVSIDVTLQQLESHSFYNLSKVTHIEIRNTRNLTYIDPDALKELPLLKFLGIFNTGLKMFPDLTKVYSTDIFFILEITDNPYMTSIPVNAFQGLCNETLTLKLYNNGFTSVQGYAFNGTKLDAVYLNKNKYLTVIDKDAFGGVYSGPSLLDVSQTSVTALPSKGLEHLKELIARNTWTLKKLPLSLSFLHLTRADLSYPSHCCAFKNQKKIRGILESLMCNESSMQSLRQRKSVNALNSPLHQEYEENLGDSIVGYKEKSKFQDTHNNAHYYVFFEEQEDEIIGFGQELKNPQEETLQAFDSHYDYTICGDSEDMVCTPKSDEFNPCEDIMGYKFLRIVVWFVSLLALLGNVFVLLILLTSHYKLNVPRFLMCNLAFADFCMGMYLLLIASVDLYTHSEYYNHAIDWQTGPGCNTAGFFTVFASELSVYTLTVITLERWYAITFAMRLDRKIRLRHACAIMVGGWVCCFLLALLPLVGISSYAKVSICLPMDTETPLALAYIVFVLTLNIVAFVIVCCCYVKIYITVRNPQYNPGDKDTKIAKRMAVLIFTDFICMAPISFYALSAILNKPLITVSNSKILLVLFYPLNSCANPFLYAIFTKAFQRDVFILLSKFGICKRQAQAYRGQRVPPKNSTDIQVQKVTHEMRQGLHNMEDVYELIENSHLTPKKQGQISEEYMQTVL
# In short: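 TSHR-HEK293 cells; 70 uM RO 20-1724 PDE inhibitor; compound + EC80 TSH (4 nM final); anti-cAMP cryptate antibody/cAMP-d2 in lysis buffer, 30 min RT; HTRF 665/620 nm read.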
# [10] = biological target: Tyrosyl-DNA phosphodiesterase 1 (Homo sapiens) (UniProt Q9NUW8); test: Confirmation Assay for Inhibitors of Tyrosyl-DNA Phosphodiesterase (TDP1) (AID 489007); settings: recombinant human TDP1 enzymatic activity, dose-response; further: potency means the concentration at half of the fitted maximal effect; nearly all actives have a fitted effect of over 40% in size
# Chain of Tyrosyl-DNA phosphodiesterase 1 (Homo sapiens) (Q9NUW8 whole entry, looked up): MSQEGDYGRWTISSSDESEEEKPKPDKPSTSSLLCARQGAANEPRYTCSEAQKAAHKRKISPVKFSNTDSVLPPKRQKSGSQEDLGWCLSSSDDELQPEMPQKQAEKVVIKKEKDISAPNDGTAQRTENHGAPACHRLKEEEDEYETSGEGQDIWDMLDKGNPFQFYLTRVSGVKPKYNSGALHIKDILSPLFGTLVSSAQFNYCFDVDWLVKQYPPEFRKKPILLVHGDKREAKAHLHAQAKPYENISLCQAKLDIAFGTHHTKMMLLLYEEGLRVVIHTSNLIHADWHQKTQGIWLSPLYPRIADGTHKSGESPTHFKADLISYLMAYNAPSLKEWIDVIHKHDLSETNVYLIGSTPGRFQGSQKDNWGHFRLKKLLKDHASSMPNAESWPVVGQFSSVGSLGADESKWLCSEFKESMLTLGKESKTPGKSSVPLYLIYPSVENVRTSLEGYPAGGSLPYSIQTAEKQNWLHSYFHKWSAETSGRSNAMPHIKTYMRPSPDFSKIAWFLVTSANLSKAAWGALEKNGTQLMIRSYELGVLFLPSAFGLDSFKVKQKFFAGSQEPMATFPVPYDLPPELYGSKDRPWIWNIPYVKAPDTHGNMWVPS
# In short: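 Loss of AlphaScreen signal reports Tdp1 cleavage of a dual-labelled DNA substrate. Conditions: 1 nM E. coli-derived enzyme, 15 nM substrate, 15 min compound preincubation, 5 min reaction, 10 min bead incubation, all at room temperature.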
smiles,measurement,setting,value
CC(C)(C)NC[C@H](O)COc1nsnc1N1CCOCC1,outcome,[1],inactive
same,outcome,[2],inactive
same,outcome,[3],inactive
same,outcome,[4],inactive
same,outcome,[5],inactive
same,outcome,[6],inactive
Cc1nc(-c2ccc(Cl)cc2)oc1COC(C)(C)C(=O)O,Potency,[7],inactive
CC(C)Nc1cccnc1N1CCN(C(=O)c2cc3cc(NS(C)(=O)=O)ccc3[nH]2)CC1,Potency,[7],inactive
CN1CCN(C2=Nc3cc(F)ccc3Cc3ccccc32)CC1,Potency,[7],inactive
Cc1ccc(S(=O)(=O)NC(=O)NC2CCCC2)cc1,Potency,[7],inactive
CCOCCn1c(N2CCCN(C)CC2)nc2ccccc21,Potency,[7],inactive
O=C(O)CCC(=O)Nc1ccc(S(=O)(=O)Nc2nccs2)cc1,Potency,[7],inactive
COc1ccc(CCN(C)CCCN2CCc3cc(OC)c(OC)cc3CC2=O)cc1OC,Potency,[7],inactive
CC(=O)NO,Potency,[7],inactive
O=c1[nH]c(=O)n([C@H]2C[C@H](O)[C@@H](CO)O2)cc1F,Potency,[7],inactive
OCc1ccccn1,Potency,[7],inactive
CCCc1ncc(C[n+]2ccccc2C)c(N)n1,Potency,[7],inactive
CCOc1ccccc1OCCN[C@H](C)Cc1ccc(OC)c(S(N)(=O)=O)c1,Potency,[7],inactive
Oc1ccc(Cl)cc1Cc1cc(Cl)ccc1O,Potency,[7],inactive
CN=C(N)NCCC[C@H](N)C(=O)O,outcome,[1],inactive
same,outcome,[2],inactive
same,outcome,[3],inactive
same,outcome,[4],inactive
same,outcome,[5],inactive
same,outcome,[6],inactive
NC(=S)N/N=C/c1cccnc1,Potency,[7],inactive
Cc1ccccc1OCC(O)CO (stereo unspecified),Potency,[7],inactive
CC(=O)OCC1=C(C(=O)O)N2C(=O)[C@@H](NC(=O)CSc3ccncc3)[C@H]2SC1,outcome,[8],inactive
same,outcome,[9],inactive
same,Potency,[10],2000 nM (active)
CC(=O)Nc1ncc([N+](=O)[O-])s1,Potency,[7],inactive
CCOC(=O)[C@H](CCc1ccccc1)N[C@@H](C)C(=O)N1[C@H](C(=O)O)C[C@H]2CCCC[C@@H]21,outcome,[1],inactive
same,outcome,[2],inactive
same,outcome,[3],inactive
same,outcome,[4],inactive
same,outcome,[5],inactive
same,Potency,[7],inactive
same,outcome,[6],inactive
CNCCc1ccccn1,Potency,[7],inactive
Cl/C(=C\n1cncn1)c1ccc(Cl)cc1Cl,Potency,[7],inactive
C/C=C/C=N/NC(=O)c1ccncc1,Potency,[7],inactive
CCCCCCCCCCCCCCCCO,Potency,[7],inactive
NC(=O)n1c(O)c(C(=O)c2cccs2)c2cc(Cl)ccc21,Potency,[7],inactive
CC(C)(Cc1c[nH]c2ccccc12)NCC(O)COc1ccccc1C#N (stereo unspecified),Potency,[7],inactive
C/C=C/c1ccc(O)c(OC)c1,Potency,[7],inactive
CC(C)=CCOc1ccc(/C=C/C(=O)c2ccc(OCC=C(C)C)cc2OCC(=O)O)cc1,Potency,[7],inactive
CC(=O)Nc1ccc(CC(=O)O)cc1,Potency,[7],inactive
CCOc1ccccc1C(N)=O,Potency,[7],inactive
COC(=O)C(c1ccccc1Cl)N1CCc2sccc2C1 (stereo unspecified),Potency,[7],inactive
CN1CCN(c2c(F)cc3c(=O)c(C(=O)O)cn4c3c2SCC4)CC1,Potency,[7],inactive
COc1ccc(CN(CCN(C)C)c2ncccn2)cc1,Potency,[7],inactive
NC(N)=NCc1cccc(I)c1,outcome,[1],inactive
same,outcome,[2],inactive
same,outcome,[8],inactive
same,outcome,[9],inactive
same,outcome,[3],inactive
same,outcome,[4],inactive
same,outcome,[5],inactive
same,outcome,[6],inactive
CN1CCC[C@@H]1CCO[C@](C)(c1ccccc1)c1ccc(Cl)cc1,Potency,[7],inactive
CN1CCN(CCC(=O)N2c3ccccc3Sc3ccc(C(F)(F)F)cc32)CC1,Potency,[7],inactive
